Test [1] can be described thus: viability loss in pontine glioma line – cell-based, SU-DIPG-XVII, MIPE5.0, CellTiter-Glo, qHTS, dose response (AID 1347060; cut-off not given, nearly all actives have AC50 up to about 26 µM;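 on AC50: cells exposed to compound for 48 hours before viability readout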). The following applies: CellTiter-Glo ATP luminescence.
The nature of test [2]: viability loss in pontine glioma line – cell-based, SU-DIPG-XIII, MIPE4.0, CellTiter-Glo, qHTS, dose response (AID 1347061; cut-off not given, nearly all actives have AC50 up to about 37 µM;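 further: cells exposed to compound for 48 hours before readout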). The following applies: CellTiter-Glo ATP luminescence. Background: In ATP-based viability assays light output follows the ATP content of the culture.
Test [3] in a line: viability loss in pontine glioma line – cell-based, JHH-DIPG-1, MIPE4.0, CellTiter-Glo, qHTS, dose response (AID 1347062; cut-off not given, nearly all actives have AC50 up to about 27 µM;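 on AC50: cells exposed to compound for two days before readout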). The conditions noted are these: JHH-DIPG-1 viability, CellTiter-Glo ATP luminescence.
Test [4] is described as follows: viability loss in pontine glioma line – cell-based, SU-DIPG-XIII, MIPE5.0, CellTiter-Glo, qHTS, dose response (AID 1347064; cut-off not given, nearly all actives have AC50 up to about 23 µM;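 on AC50: cells exposed to compound for 48 hours before the viability read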). The conditions noted are these: CellTiter-Glo ATP luminescence.
Test [5] is described as follows: viability loss in pontine glioma line – cell-based, SU-DIPG-XXV, MIPE5.0, CellTiter-Glo, qHTS, dose response (AID 1347065; cut-off not given, nearly all actives have AC50 up to about 26 µM;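 further: cells exposed to compound for 48 hours before ATP readout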). The conditions noted are these: CellTiter-Glo ATP luminescence.
A short description of test [6]: growth inhibition of DIPG cells – cell-based, MIPE4.0 library, CellTiter-Glo luminescence, qHTS (AID 1347066; cut-off not given, nearly all actives have AC50 up to about 30 µM;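 further: cells exposed to compound for 48 hours before readout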). The conditions noted are these: SU-DIPG-VI viability, CellTiter-Glo ATP luminescence.
Test [7] in a line: JHH-DIPG-1 glioma cell viability, MIPE5.0 library, CellTiter-Glo luminescence, qHTS (AID 1347067; cut-off not given, nearly all actives have AC50 up to about 26 µM;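 further: cells exposed to compound for 48 hours before readout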). The following applies: JHH-DIPG-1 glioma viability, CellTiter-Glo ATP luminescence.
A short description of test [8]: growth inhibition of DIPG cells – cell-based, MIPE5.0 library, qHTS (AID 1347068; cut-off not given, nearly all actives have IC50 up to about 30 µM;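 on IC50: cells exposed to compound for 48 hours before viability readout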). The conditions noted are these: SU-DIPG-XXV viability. (In qHTS, concentration-response curves come from the screen itself.)
The nature of test [9]: viability loss with induced miR-34 in A549 – imaging, A549 dox-inducible miR-34, nuclei and caspase counts, primary screen (AID 1347080;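 active means compounds whose cell count with miR-34 switched on is under 0.7 times the count with it off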). The following applies: A549 miR-34 inducible, Hoechst nuclei count, 48 h.
Test [10] can be described thus: compounds altering HSF1 focus formation in cells – imaging, Selleck Cancer Library (AID 1347162; in the data active means plate-normalised HSF1 focus index below about 0.46). The conditions noted are these: human cells, HSF1 nuclear foci imaging, at 10 µM; SSMD: measured here: HSF1 foci SSMD mean; cell count: measured here: cell number; plate-normalised HSF1 focus index: stronger effect = lower value.
Test [11] in a line: MELAS cybrid and Rieske KO viability enhancers – cell-based, MELAS cybrids, Rieske KO mouse fibroblasts, CellTiter-Glo, primary screen (AID 1508586;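 active means mean z-score across replicates of 1.96 or higher in either the MELAS or the Rieske mutant cell line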;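 further: z relative to plate mean and SD of compound and empty wells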). The following applies: low glucose.
A short description of test [12]: drug combination growth inhibition, ovarian cancer – cell-based, oncology-focused library, rucaparib conditional, profiling panel (AID 1508598). The following applies: patient-derived ovarian cancer cells, CellTiter-Glo viability, 144 h, stronger effect = lower value.
The nature of test [13]: viability loss in pontine glioma line – cell-based, SU-DIPG-IV, MIPE4.0, CellTiter-Glo, qHTS, dose response (AID 1347063; cut-off not given, nearly all actives have AC50 up to about 30 µM;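 further: compound exposure lasted 48 hours before the viability readout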). The following applies: CellTiter-Glo ATP luminescence.

As a reminder, the AC50 is the concentration at which the activity in the assay is half-maximal. As a reminder, the viability is a read-out of living cells in per cent, often relative to untreated cells. As a reminder, the IC50 is the concentration that inhibits the measured activity by half.

Records with an inconclusive call do not appear. The source made the active and inactive calls.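 How the source made its calls, unless noted: active means normalized viability below 100% at a tested concentration; inactive means the rest.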

On to `CN(C)CC(C)(C)CNc1nn2c(-c3ccccc3)nnc2cc1C1CCC1`, for which the outcome in test [1], in test [2], in test [4], in [5], in [6] and in [7] was inactive. The compound was called inactive in test [8]. The AC50 in [3] was 16.6 µM (active).

`OCCn1cc(-c2cnc3nnn(Cc4ccc5ncccc5c4)c3n2)cn1`: the compound was called inactive in test [1], in test [2], in [3], in [4], in test [5] and in test [7]. The call in test [8] was inactive. The fold change in test [9] (stronger effect = lower value, cell number ratio, induced over uninduced) was 0.95 (inactive); in [9] (measured here: relative caspase fold change +Dox/-Dox) it was 1.2. Further, the cell count in test [9] (measured here: total cells with miR-34 induction, stronger effect = lower value) was 7870; in test [9] (measured here: total cells without miR-34 induction) it was 8280; in [10] it was 7630. Further, the SSMD in [10] turned out to be 2.68. The plate-normalised HSF1 focus index in test [10] is 1.17 (inactive). In addition, the z-score in test [11] (MELAS cybrid survival, CellTiter-Glo 48 h, stronger effect = higher value) was -0.449 (inactive); in [11] (Rieske KO mouse fibroblast survival, CellTiter-Glo 72 h), 0.57. Also, the viability in test [12] (at 0.000305 µM, OCI-C5x cells, with rucaparib 10 µM, 100% = cells with rucaparib alone) was 111% (inactive); in test [12] (at 0.000305 µM, OCI-C5x cells, without rucaparib) it was 109% (inactive); in [12] (at 0.000305 µM, OCI-P5x cells, with rucaparib 20 µM, 100% = cells with rucaparib alone) it was 99.5% (active); in [12] (at 0.000305 µM, OCI-P5x cells, without rucaparib) it was 102% (inactive); in test [12] (at 0.00122 µM, OCI-C5x cells, with rucaparib 10 µM, 100% = cells with rucaparib alone), 118% (inactive); in test [12] (at 0.00122 µM, OCI-C5x cells, without rucaparib), 110% (inactive). Besides, the viability in test [12] (at 0.00122 µM, OCI-P5x cells, with rucaparib 20 µM, 100% = cells with rucaparib alone) was 106% (inactive); in [12] (at 0.00122 µM, OCI-P5x cells, without rucaparib), 105% (inactive); in test [12] (at 0.00488 µM, OCI-C5x cells, with rucaparib 10 µM, 100% = cells with rucaparib alone), 119% (inactive); in [12] (at 0.00488 µM, OCI-C5x cells, without rucaparib), 113% (inactive); in test [12] (at 0.00488 µM, OCI-P5x cells, with rucaparib 20 µM, 100% = cells with rucaparib alone), 102% (inactive); in test [12] (at 0.00488 µM, OCI-P5x cells, without rucaparib), 102% (inactive). Further, the viability in [12] (at 0.0195 µM, OCI-C5x cells, with rucaparib 10 µM, 100% = cells with rucaparib alone) is 118% (inactive); in test [12] (at 0.0195 µM, OCI-C5x cells, without rucaparib), 112% (inactive); in test [12] (at 0.0195 µM, OCI-P5x cells, with rucaparib 20 µM, 100% = cells with rucaparib alone), 102% (inactive); in test [12] (at 0.0195 µM, OCI-P5x cells, without rucaparib), 99.8% (active); in test [12] (at 0.0781 µM, OCI-C5x cells, with rucaparib 10 µM, 100% = cells with rucaparib alone), 124% (inactive); in test [12] (at 0.0781 µM, OCI-C5x cells, without rucaparib) it was 117% (inactive). Besides, the viability was 102% (inactive) in test [12] (at 0.0781 µM, OCI-P5x cells, with rucaparib 20 µM, 100% = cells with rucaparib alone); 101% (inactive) in test [12] (at 0.0781 µM, OCI-P5x cells, without rucaparib); 126% (inactive) in test [12] (at 0.313 µM, OCI-C5x cells, with rucaparib 10 µM, 100% = cells with rucaparib alone); 118% (inactive) in test [12] (at 0.313 µM, OCI-C5x cells, without rucaparib); 102% (inactive) in test [12] (at 0.313 µM, OCI-P5x cells, with rucaparib 20 µM, 100% = cells with rucaparib alone); 106% (inactive) in test [12] (at 0.313 µM, OCI-P5x cells, without rucaparib). The viability in [12] (at 1.25 µM, OCI-C5x cells, with rucaparib 10 µM, 100% = cells with rucaparib alone) was 124% (inactive); in test [12] (at 1.25 µM, OCI-C5x cells, without rucaparib), 113% (inactive); in test [12] (at 1.25 µM, OCI-P5x cells, with rucaparib 20 µM, 100% = cells with rucaparib alone), 101% (inactive); in test [12] (at 1.25 µM, OCI-P5x cells, without rucaparib), 99.8% (active); in test [12] (at 5 µM, OCI-C5x cells, with rucaparib 10 µM, 100% = cells with rucaparib alone), 148% (inactive); in [12] (at 5 µM, OCI-C5x cells, without rucaparib) it was 123% (inactive). Besides, the viability in test [12] (at 5 µM, OCI-P5x cells, with rucaparib 20 µM, 100% = cells with rucaparib alone) is 97.4% (active); in test [12] (at 5 µM, OCI-P5x cells, without rucaparib), 94.2% (active).

Take `NC(=O)c1cccc2cn(-c3ccc([C@@H]4CCCNC4)cc3)nc12`: the AC50 in test [1] is 8.33 µM (active). Further, the result in [2], in test [3], in [13], in [6] and in test [7] was inactive.

For `C/C=C1\NC(=O)[C@H]2CSSCC/C=C\[C@H](CC(=O)N[C@H](C(C)C)C(=O)N2)OC(=O)[C@H](C(C)C)NC1=O`, the AC50 is 0.0833 µM (active) in [1]; 0.0148 µM (active) in test [2]; 0.0118 µM (active) in [3]; 0.00935 µM (active) in [13]; 0.059 µM (active) in [5]. Further, the IC50 in test [8] is 3.72 µM (active).

For the compound `CC(C)(N)C(=O)N[C@H](COCc1ccccc1)C(=O)N1CCC2(CC1)CN(S(C)(=O)=O)c1ccccc12`, the call in test [1], in [2], in [3], in [4], in test [5] and in test [6] was inactive. The outcome in [7] and in test [8] was inactive.

Consider `O=C(CCCCCCC(=O)Nc1cccnc1)NO`, for which the AC50 in test [1] is 8.33 µM (active); in [2], 9.35 µM (active); in test [3], 7.43 µM (active); in [4] it was 5.9 µM (active); in test [5], 7.42 µM (active); in test [7], 3.32 µM (active). For the same compound, the SSMD in test [10] amounted to 1.14. In addition, in test [10], the cell count is 7080. For the same compound, the plate-normalised HSF1 focus index in test [10] is 1.07 (inactive).

The values above are taken from PubChem BioAssay.
